The results in this text go back to PubChem BioAssay (EPA / NIEHS).

As a reminder, the AC50 is the midpoint of the concentration-response curve, whichever way the signal moves.

Read-out in experiment [1]: E-selectin (Homo sapiens) (UniProt P16581)
The experiment in a line: BSK_LPS_Eselectin: BioMAP Diversity Plus: LPS Assay for Eselectin Biomarker Activity (AID 2283077). The following applies: primary human HUVEC with PBMC; actives raise or lower the signal. The procedure, abridged:
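Signal of E-selectin, detected by ELISA, served as the endpoint; cells were umbilical vein endothelium with PBMC, read 24 h after treatment. DMSO defined baseline, and both increases and decreases were fitted.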

Read-out in experiment [2]: Interleukin-8 (IL8), CXCL8 (gene 3576)
The experiment in a line: BSK_LPS_IL8: BioMAP Diversity Plus: LPS Assay for Interleukin-8 (IL8) Biomarker Activity (AID 2283078). Conditions: primary human HUVEC with PBMC; actives raise or lower the signal. The gist of the method:
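Endothelial cells and PBMC from human donors are co-cultured, treated with chemicals and LPS, then assayed for IL-8 by ELISA after 24 h. Parallel SRB staining (0.1% SRB after 10% TCA fixation, 560 nm) flags cytotoxicity.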

Experiment [3] can be described thus: BSK_LPS_SRB: Viability Assessment in the BioMAP Diversity Plus: LPS Assay (AID 2283079).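 Note: total protein by sulforhodamine B absorbance as a cytotoxicity measure; measured one day after compound addition; fitted in both directions against DMSO so loss or gain of signal counts.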 The following applies: primary human HUVEC with PBMC. The procedure, abridged:
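Overt cytotoxicity was gauged by sulforhodamine B total-protein staining in a primary human vascular endothelial and mononuclear cell co-culture 24 h post-dosing. Activity was fitted in both directions relative to DMSO.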

Read-out in experiment [4]: Interleukin-1 alpha (IL1a), IL1A (gene 3552)
The experiment in a line: BSK_LPS_IL1a: BioMAP Diversity Plus: LPS Assay for Interleukin-1 alpha (IL1a) Biomarker Activity (AID 2283080). The following applies: primary human HUVEC with PBMC; actives raise or lower the signal. The procedure, abridged:
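Measured: IL-1 alpha via ELISA at 24 h in LPS-activated human umbilical vein endothelium–PBMC co-culture. Baseline: DMSO, bidirectional fitting.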

Read-out in experiment [5]: Monocyte Chemoattractant Protein-1 (MCP1), CCL2 (gene 6347)
The experiment in a line: BSK_LPS_MCP1: BioMAP Diversity Plus: LPS Assay for Monocyte Chemoattractant Protein-1 (MCP1) Biomarker Activity (AID 2283081). The following applies: primary human HUVEC with PBMC; actives raise or lower the signal. The gist of the method: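 LPS-stimulated HUVEC/PBMC co-culture; chemical, 24 h; MCP-1 by ELISA; bidirectional fit vs DMSO; cytotoxicity via SRB (0.1% stain, 10% TCA fix, 560 nm) in parallel wells.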

A short description of experiment [6]: BSK_LPS_PGE2: BioMAP Diversity Plus: LPS Assay for Prostaglandin E2 (PGE2) Biomarker Activity (AID 2283082).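 For AC50: secreted prostaglandin E2 measured by ELISA in LPS-stimulated co-culture.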 The following applies: primary human HUVEC with PBMC; actives raise or lower the signal. The gist of the method: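 ELISA read-out of PGE2 from human umbilical vein endothelial cells co-cultured with peripheral blood mononuclear cells under LPS, 24 h post-dose. Gain or loss of signal scored relative to DMSO baseline.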

Read-out in experiment [7]: Macrophage colony-stimulating factor (MCSF), CSF1 (gene 1435)
The experiment in a line: BSK_LPS_MCSF: BioMAP Diversity Plus: LPS Assay for Macrophage colony-stimulating factor (MCSF) Biomarker Activity (AID 2283083). Conditions: primary human HUVEC with PBMC; actives raise or lower the signal. The procedure, abridged:
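Compound is added to a human vascular primary co-culture of umbilical vein endothelium and blood mononuclear cells. After 24 h, M-CSF is quantified by ELISA. Signal changes are fitted in both directions against DMSO.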

Read-out in experiment [8]: Tissue Factor, F3 (gene 2152)
The experiment in a line: BSK_LPS_TissueFactor: BioMAP Diversity Plus: LPS Assay for Tissue Factor Biomarker Activity (AID 2283084). Conditions: primary human HUVEC with PBMC; actives raise or lower the signal. The procedure, abridged: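 In this co-culture system of umbilical vein endothelium with PBMC, stimulated with LPS, cell-surface CD142 is detected by ELISA at 24 h. Endpoint values derive from bidirectional fitting, DMSO serving as baseline.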

Read-out in experiment [9]: Tumor necrosis factor (Homo sapiens) (UniProt P01375)
The experiment in a line: BSK_LPS_TNFa: BioMAP Diversity Plus: LPS Assay for Tumour Necrosis Factor alpha (TNFa) Biomarker Activity (AID 2283085).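 For AC50: TNFa protein level quantified by ELISA in the co-culture.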 Conditions: primary human HUVEC with PBMC; actives raise or lower the signal. The procedure, abridged:
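HUVEC/PBMC co-culture, LPS-stimulated; 24 h post-dose; TNFa by ELISA; gain or loss of signal fitted bidirectionally vs DMSO baseline.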

Read-out in experiment [10]: Vascular cell adhesion molecule 1 (VCAM1), VCAM1 (gene 7412)
The experiment in a line: BSK_LPS_VCAM1: BioMAP Diversity Plus: LPS Assay for Vascular cell adhesion molecule 1 (VCAM1) Biomarker Activity (AID 2283086). Conditions: primary human HUVEC with PBMC; actives raise or lower the signal. The gist of the method: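 ELISA read-out of VCAM-1 at 24 h post-dosing in an LPS-driven HUVEC/PBMC primary human co-culture; gain or loss of signal fitted bidirectionally against DMSO baseline. Cytotoxicity tracked in parallel cultures by SRB total-protein staining.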

Structures are written as SMILES. Activity calls are given as the source filed them. Rule for the calls: active = hit-call score of the fitted dose curve at least 0.9, where 1 is the maximum; inactive = score below 0.9.

E-selectin (Homo sapiens), sequence (P16581 whole entry, looked up): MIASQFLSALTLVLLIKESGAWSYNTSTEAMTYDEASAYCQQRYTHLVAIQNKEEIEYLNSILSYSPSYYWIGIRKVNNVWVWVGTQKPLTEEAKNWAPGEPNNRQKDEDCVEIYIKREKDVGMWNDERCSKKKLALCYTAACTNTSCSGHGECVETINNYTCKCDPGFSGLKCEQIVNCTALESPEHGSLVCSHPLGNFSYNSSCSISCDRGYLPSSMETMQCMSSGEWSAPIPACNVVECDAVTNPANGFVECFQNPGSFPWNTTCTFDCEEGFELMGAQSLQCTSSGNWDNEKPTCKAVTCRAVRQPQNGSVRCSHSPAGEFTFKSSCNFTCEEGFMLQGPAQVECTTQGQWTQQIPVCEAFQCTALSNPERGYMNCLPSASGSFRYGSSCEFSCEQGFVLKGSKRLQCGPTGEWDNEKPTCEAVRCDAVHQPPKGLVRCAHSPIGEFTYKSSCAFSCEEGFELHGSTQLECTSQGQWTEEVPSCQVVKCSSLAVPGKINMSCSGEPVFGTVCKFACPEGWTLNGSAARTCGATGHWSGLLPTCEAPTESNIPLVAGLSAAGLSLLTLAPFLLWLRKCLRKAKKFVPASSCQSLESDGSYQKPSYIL
Tumor necrosis factor (Homo sapiens), sequence (P01375 whole entry, looked up): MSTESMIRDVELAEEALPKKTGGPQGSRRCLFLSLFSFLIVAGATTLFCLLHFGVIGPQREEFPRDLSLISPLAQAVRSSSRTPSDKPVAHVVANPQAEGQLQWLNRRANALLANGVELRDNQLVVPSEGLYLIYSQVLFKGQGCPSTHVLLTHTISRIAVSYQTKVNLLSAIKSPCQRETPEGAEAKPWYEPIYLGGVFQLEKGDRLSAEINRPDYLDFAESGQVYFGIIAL

As to `NC1CCCCC1`, the outcome in experiment [1], in experiment [2], in experiment [3], in experiment [4], in experiment [5] and in experiment [6] was inactive. Moreover, the result in [7], in experiment [8], in [9] and in experiment [10] was inactive.

Turning to `CCc1cc(C2=C(C(=O)O)N(c3ccccc3C(F)(F)F)S(=O)(=O)c3ccccc32)cc2c1OCO2`, the outcome in [1], in experiment [2], in [3], in experiment [4], in experiment [5] and in [6] was inactive. In addition, the result in [7], in [8], in experiment [9] and in experiment [10] was inactive.

Regarding `CC1=C(C)S(=O)(=O)CCS1(=O)=O`, the result in [1], in experiment [2], in experiment [3], in experiment [4], in experiment [5] and in experiment [6] was inactive. In addition, the outcome in [7], in experiment [8] and in experiment [9] was inactive. Moreover, in [10], the AC50 was 11.5 µM (active).

With `O=C1O[C@H]([C@H](O)CO)C(O)=C1O`, the result in experiment [1], in experiment [2], in [3], in [4], in [5] and in experiment [6] was inactive. In addition, the outcome in experiment [7], in experiment [8], in experiment [9] and in experiment [10] was inactive.

As for `C/C=C/C=C/C(=O)O`, the outcome in experiment [1], in [2], in experiment [3], in experiment [4], in experiment [5] and in experiment [6] was inactive. The outcome in [7], in experiment [8], in experiment [9] and in [10] was inactive.

On to `CSc1ccc(Oc2ccc(S(N)(=O)=O)cc2CN(C)C)cc1C`, for which the outcome in experiment [1], in [2], in experiment [3], in experiment [4], in [5] and in experiment [6] was inactive. Further, the result in experiment [7], in experiment [8], in [9] and in [10] was inactive.

Regarding `NC=O`, the outcome in [1], in experiment [2], in experiment [3], in experiment [4], in experiment [5] and in experiment [6] was inactive. The outcome in [7], in experiment [8], in experiment [9] and in [10] was inactive.

Turning to `CC(N)=O`, the outcome in [1], in [2], in experiment [3], in experiment [4], in [5] and in [6] was inactive. Besides, the outcome in experiment [7], in [8] and in [10] was inactive.

`CCCCCCCC(=O)OC`: the outcome in experiment [1], in experiment [2], in [3], in [4], in experiment [5] and in experiment [6] was inactive. Further, the outcome in experiment [7], in [8], in experiment [9] and in experiment [10] was inactive.

Take `Cc1ccc(C(C)(C)C)c(O)c1`: the result in [1], in experiment [2], in [3], in experiment [4], in experiment [5] and in experiment [7] was inactive. For the same compound, the outcome in experiment [8] and in experiment [10] was inactive. Also, the AC50 in experiment [6] is 3.09 µM (active).

As to `O=C(NS(=O)(=O)/C=C/c1cccs1)c1ccc(F)cc1Br`, the outcome in experiment [1], in [2], in experiment [3], in [4], in [5] and in [6] was inactive. Besides, the outcome in [7], in [8] and in experiment [10] was inactive.

In the case of `O=C1CCCCC1`, the result in [1], in experiment [2], in [3], in experiment [4], in experiment [5] and in experiment [6] was inactive. Also, the outcome in [7], in experiment [8], in experiment [9] and in experiment [10] was inactive.

With `Cc1cc(SC2=C(O)C[C@@](CCc3ccc(N)cc3)(C(C)C)OC2=O)c(C(C)(C)C)cc1CO`, the result in [1], in [2], in experiment [3], in experiment [4], in experiment [5] and in experiment [6] was inactive. In addition, the result in [7], in experiment [8] and in experiment [10] was inactive. In addition, the AC50 in experiment [9] was 20 µM (active).

For `c1ccc2occc2c1`, the result in experiment [1], in experiment [2], in [3], in experiment [4], in experiment [5] and in [6] was inactive. In addition, the result in [7], in experiment [8], in [9] and in [10] was inactive.

On to `N[C@@H](Cc1c[nH]c2ccccc12)C(=O)O`, for which the outcome in experiment [1], in experiment [2], in experiment [3], in experiment [4], in experiment [5] and in experiment [6] was inactive. Also, the result in [7], in experiment [8], in experiment [9] and in experiment [10] was inactive.

For the compound `O=C1OC(c2ccc(O)cc2)(c2ccc(O)cc2)c2ccccc21`, the result in [1], in experiment [4], in [5], in [6] and in experiment [8] was inactive. Moreover, the AC50 in [2] was 20 µM (active); in [3], 31.9 µM (active); in [7], 31.1 µM (active); in experiment [9], 20 µM (active); in [10], 30.7 µM (active).

On to `Cc1occc(=O)c1O`, for which the outcome in [1], in [2], in experiment [3], in experiment [4], in experiment [5] and in experiment [6] was inactive. The outcome in experiment [7], in experiment [8], in [9] and in [10] was inactive.

Regarding `S=c1[nH]c2ccccc2s1`, the outcome in experiment [1], in experiment [2], in [3], in experiment [4], in experiment [5] and in experiment [7] was inactive. Moreover, the result in [9] and in experiment [10] was inactive. Besides, the results for the AC50 in experiment [6] and in [8] were 12.9 µM (active) and 2.23 µM (active), respectively.

`CC(C)NCC(O)c1ccc(O)c(O)c1` (configuration not stated): the result in [1], in [2], in experiment [3], in experiment [4], in experiment [5] and in experiment [6] was inactive. The result in experiment [7], in experiment [8] and in [10] was inactive. The AC50 in experiment [9] was 0.262 µM (active).

Consider `CCCCCCC(CCCCCCCCCCC(=O)OCC(COC(C)=O)OC(C)=O)OC(C)=O` (configuration not stated), for which the result in experiment [1], in experiment [2], in [3], in experiment [4], in [5] and in experiment [6] was inactive. For the same compound, the outcome in experiment [7], in experiment [8], in experiment [9] and in experiment [10] was inactive.
